These results are taken from PubChem BioAssay (NCI).

Test [1] in a line: NCI Yeast Anticancer Drug Screen. Data for the rad50 strain (AID 155).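 Also: 0% = growth of vehicle-only cultures of the same strain.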 As to conditions: S. cerevisiae rad50 strain growth inhibition; at 50.0 µM; stronger effect = higher value. In a few lines:
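Yeast carrying a defined DNA repair defect were exposed to test compounds, and growth was compared with vehicle-treated controls to give percent inhibition.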

A short description of test [2]: NCI Yeast Anticancer Drug Screen. Data for the mec2-1 strain (AID 157). To be noted: S. cerevisiae mec2-1 strain, at 50.0 µM, stronger effect = higher value. Put shortly:
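Using mec2-1 yeast: add compound, measure growth, express inhibition versus vehicle-treated cultures.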

Test [3] is described as follows: NCI Yeast Anticancer Drug Screen. Data for the sgs1 mgt1 strain (AID 161).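 Also: 0% = growth of cultures given vehicle only.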 To be noted: S. cerevisiae sgs1 mgt1 strain, at 50.0 µM, stronger effect = higher value. Put shortly:
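Compounds are added to genetically altered yeast, and growth is compared with cultures given vehicle alone to give percent inhibition.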

Test [4] can be described thus: NCI Yeast Anticancer Drug Screen. Data for the cln2 rad14 strain (AID 165).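 Also: 0% = growth equal to vehicle treated cultures.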 As to conditions: S. cerevisiae cln2 rad14 strain, at 50.0 µM, stronger effect = higher value. In a few lines:
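Yeast strain cln2 rad14, bearing defects in cell cycle control and DNA repair, serves as the test system; values reflect growth inhibition compared with vehicle.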

Test [5] can be described thus: NCI Yeast Anticancer Drug Screen. Data for the bub3 strain (AID 167). As to conditions: S. cerevisiae bub3 mutant strain, at 50.0 µM, stronger effect = higher value. Put shortly:
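Compounds were applied to a genetically altered yeast strain carrying a cell-cycle control defect. Growth inhibition was scored against vehicle-treated controls.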

Test [6] can be described thus: NCI Yeast Anticancer Drug Screen. Data for the mlh1 rad18 strain (AID 175). To be noted: S. cerevisiae mlh1 rad18 strain growth inhibition; at 50.0 µM; stronger effect = higher value. Put shortly: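 Steps: expose repair-defective yeast to compound; measure growth; express inhibition against vehicle-treated controls.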

This is part of a sample that, as a whole, favours compounds with a hit. Of some 79,000 tested, about 15% had one in any assay. Unmarked numbers belong to inactive results. Activity calls are given as the source filed them. Rule as the data show it: active = growth inhibition above about 70%; inactive = the rest.

As to `CC1(C)C(N2CCOCC2)CS1(=O)=O` (stereo not drawn), the growth inhibition was 1.75% in test [1]; -5.2% in test [2]; -1.5% in test [3]; -24.2% in test [4]; -15.7% in test [5]; 3.25% in test [6].

As to `O=[N+]([O-])c1ccccc1N=Nc1c(O)[nH]c2c(Cl)cc(Cl)cc12`, the growth inhibition in test [1] is -25.9%; in test [2], -35.6%; in test [3] it was -31.9%; in test [4], -16.2%; in test [5] it was -45.4%; in test [6] it was -47.4%.

`COC(=O)/C(=N\NC(N)=O)C(C#N)c1ccccc1` (stereo not drawn): the growth inhibition was -12.5% in test [1]; -1.85% in test [2]; -5.75% in test [3]; -29.9% in test [4]; 6.7% in test [5]; -4.8% in test [6].

On to `Cc1ccc(NC(=O)CC/C(CC(=O)C(C)(C)C)=N/NC(=O)C(N)=O)cc1C`, for which the growth inhibition in test [1] is -2.75%; in test [2] it was -9.95%; in test [3], 10.5%; in test [4], 10.6%; in test [5], 8.55%; in test [6], 5.1%.

`C#CC1(NC(=O)c2ccccc2C(=O)Nc2cccc(C(F)(F)F)c2)CCCCC1`: the growth inhibition in test [1] was -12.9%; in test [2], -19.1%; in test [3], -14.2%; in test [4], 11.3%; in test [5], -20.1%; in test [6], -14.2%.

As for `Cc1cc2c(=O)n(-c3ccc(F)cc3)c(C)nc2c(C(=O)O)c1C`, the growth inhibition in test [1] is -11.3%; in test [2], -8.75%; in test [3], -0.6%; in test [4], 10%; in test [5], -14.6%; in test [6], 9.55%.

On to `CCN(CC)C(=O)C1CCN(Cc2c[nH]c3ccccc23)CC1`, for which the growth inhibition in test [1] is -3.05%; in test [2] it was -6.85%; in test [3] it was -10.2%; in test [4] it was -53%; in test [5], 2.75%; in test [6], -0.2%.

As for `CCCc1cc(=O)oc2c3c(c4c(c12)OC(C)(C)CC4)O[C@H](C)C(C)C3O` (stereo partly drawn), the growth inhibition in test [1] was 24.8%; in test [2], 11.6%; in test [3], 11.6%; in test [4] it was 26.1%; in test [5] it was 47.6%; in test [6], 35%.

For `OCC[N-]CC[N-]CCO.[Cl][Co][Cl]`, the growth inhibition was 27.8% in test [1]; 32.1% in test [2]; 32.7% in test [3]; 22.9% in test [4]; 36.6% in test [5]; 35.2% in test [6].

Take `CCN(CC)CCCC(C)Nc1ccnc2c(Cl)cccc12` (stereo not drawn): the growth inhibition in test [1] is 15.7%; in test [2], 14.3%; in test [3], 22.4%; in test [4], 22.6%; in test [5], 5.2%; in test [6] it was 2.4%.

Turning to `O=C(O)c1cc(Cl)c(Cl)s1`, the growth inhibition in test [1] was 13.2%; in test [2] it was -20.1%; in test [3] it was 16.7%; in test [4] it was -68.9%; in test [5], -18.3%; in test [6], -1.9%.

With `CSc1ccccc1C(C)(C)O`, the growth inhibition was 24.6% in test [1]; -2.55% in test [2]; 3.35% in test [3]; -29.8% in test [4]; -1.4% in test [5]; 26.4% in test [6].

For the compound `CCOC(=O)Cn1c(=O)n(C)c(=O)c2c1ncn2Cc1ccccc1`, the growth inhibition was 0.7% in test [1]; -31.2% in test [2]; -14.3% in test [3]; -4.25% in test [4]; 9.5% in test [5]; -14.4% in test [6].

Consider `O=C1c2ccccc2C(=O)N1CCc1ncc(-c2ccccc2)[nH]1`, for which the growth inhibition in test [1] is -16.4%; in test [2], 7.85%; in test [3] it was -16.1%; in test [4], 12.4%; in test [5], 1.1%; in test [6] it was 1.9%.

As to `Cc1cc(C(C)(C)CC(=O)O)cc(C)c1C`, the growth inhibition was 60.6% in test [1]; 37.4% in test [2]; 27.6% in test [3]; 43.6% in test [4]; 54% in test [5]; 56.3% in test [6].

For `COc1ccc(-c2cc3cc(Cl)cc(Cl)c3oc2=O)cc1OC`, the growth inhibition in test [1] was -13.6%; in test [2], -8.6%; in test [3], -17.8%; in test [4], -4.85%; in test [5], -3.25%; in test [6], -16.1%.

Take `Cc1cc(C)c(C(=O)c2ccccc2C)c(C)c1`: the growth inhibition in test [1] was 21.3%; in test [2], -1%; in test [3], -0.35%; in test [4] it was -23.5%; in test [5], 11.3%; in test [6] it was 15.7%.

For the compound `O=C(Nc1ccc(S(=O)(=O)NC2CCCCC2)cc1)OC1CCCCCC1`, the growth inhibition is 2.6% in test [1]; -1.25% in test [2]; 7.75% in test [3]; 4.35% in test [4]; -1.95% in test [5]; -0.85% in test [6].

Take `OCC1CCCC1`: the growth inhibition in test [1] was 12.3%; in test [2], -18.4%; in test [3], -0.05%; in test [4] it was -2.95%; in test [5], -1.5%; in test [6] it was 9.7%.

Consider `Nc1cc(Cl)cc2c1nc(NCCO)c1ccccc12`, for which the growth inhibition was 54.7% in test [1]; 60.3% in test [2]; 49.1% in test [3]; 97.9% (active) in test [4]; 51.6% in test [5]; 56.5% in test [6].

On to `Clc1ccc(-c2ncc(-c3ccccc3)o2)cc1`, for which the growth inhibition is 20.8% in test [1]; -13.7% in test [2]; -6.75% in test [3]; 4.2% in test [4]; 33.6% in test [5]; -9.9% in test [6].

Regarding `O=C(CCc1nnc2s/c(=C\c3ccccc3)c(=O)n12)Nc1cc(Cl)ccc1Cl`, the growth inhibition is -30.9% in test [1]; -1.6% in test [2]; -18.4% in test [3]; 16.4% in test [4]; 4.95% in test [5]; -1.45% in test [6].

In the case of `S=C(CC(=S)N1CCOCC1)N1CCOCC1`, the growth inhibition in test [1] was -15.1%; in test [2] it was -1.5%; in test [3] it was -10.5%; in test [4], -14.7%; in test [5] it was -11.7%; in test [6], -1.75%.

On to `[N-]=[N+]=NC(=O)C1C(c2ccccc2)=C1c1ccccc1`, for which the growth inhibition in test [1] is 45.5%; in test [2], 6.8%; in test [3] it was -0.2%; in test [4] it was 23.7%; in test [5], 27.8%; in test [6] it was -10.2%.

On to `C[C@]12CCC(=O)C=C1CC[C@@H]1C2CC[C@]2(C)NC(=O)C(C#N)CC12` (stereo partly drawn), for which the growth inhibition was -29.1% in test [1]; -10.2% in test [2]; -14.9% in test [3]; -23.9% in test [4]; -15.2% in test [5]; -9.6% in test [6].

Consider `COc1c(OC(C)=O)cc(Cl)c(C=O)c1[N+](=O)[O-]`, for which the growth inhibition in test [1] was 5.25%; in test [2], 2.4%; in test [3], 19.3%; in test [4], 5.8%; in test [5], 1.55%; in test [6], -9.3%.

Turning to `CCCCCCCCCCCC(=O)N/N=C(\C)c1cccc2ccccc12`, the growth inhibition in test [1] was 86.8% (active); in test [2], 84.2% (active); in test [3] it was 94% (active); in test [4], 59.8%; in test [5], 43.8%; in test [6], 84.2% (active).

For `OCCc1ccccc1CCO`, the growth inhibition was -29.6% in test [1]; -17.8% in test [2]; -13.2% in test [3]; -16.9% in test [4]; -5.4% in test [5]; 8.5% in test [6].

For the compound `CC(Cl)(CCl)C(=O)NCNC(=O)C(C)(Cl)CCl` (stereo not drawn), the growth inhibition is 51.5% in test [1]; 3.8% in test [2]; 8.2% in test [3]; -19.1% in test [4]; 15.8% in test [5]; 28.2% in test [6].

Regarding `CCOC(=O)c1c(C)cc2ccccn12`, the growth inhibition in test [1] is -11.4%; in test [2], -12.4%; in test [3], 0.05%; in test [4] it was -26.7%; in test [5] it was 8.3%; in test [6], 11.2%.

`O=C1CC(C2OCOC3COCOC32)CC(=O)N1` (stereo not drawn): the growth inhibition in test [1] is 4.15%; in test [2], -5.1%; in test [3], -7.15%; in test [4], 2.3%; in test [5], -12.8%; in test [6], -1.65%.

Regarding `CCO/C=C1/N=C(c2cccc3ccccc23)OC1=O`, the growth inhibition in test [1] was 3.15%; in test [2], -1.5%; in test [3] it was 5.7%; in test [4] it was -64.2%; in test [5], -1.85%; in test [6] it was 5.55%.

For the compound `CCOC(=O)C1=NC(c2ccccc2)N(c2ccccc2)C1c1ccccc1` (stereo not drawn), the growth inhibition in test [1] was -9%; in test [2], -8.5%; in test [3], 17.9%; in test [4] it was -0.75%; in test [5], 10.3%; in test [6], 8.3%.

For the compound `COC(=O)c1nn2c(=O)n(C(C)=O)c3ccccc3c2c1C(=O)OC`, the growth inhibition in test [1] is 27.2%; in test [2], 4.85%; in test [3], 9.65%; in test [4], 15.8%; in test [5], 8.5%; in test [6], 24.6%.

For the compound `CC(=O)NC1C(=O)N(c2ccccc2)N=C1C` (stereo not drawn), the growth inhibition in test [1] is 15.6%; in test [2], -6.05%; in test [3], -0.7%; in test [4] it was 22.6%; in test [5] it was -6.5%; in test [6], 9.85%.

As for `Cc1c([N+](=O)[O-])ccn1C`, the growth inhibition in test [1] is -1.55%; in test [2], 10.9%; in test [3], -5.7%; in test [4], 9.25%; in test [5], 7.2%; in test [6], -3.7%.

Take `CCOC(=O)C1Cc2c([nH]c(=O)[nH]c2=O)OC1c1ccc(OC)cc1` (stereo not drawn): the growth inhibition was 26.4% in test [1]; 7.1% in test [2]; 6.3% in test [3]; 19.4% in test [4]; 27.1% in test [5]; 8.5% in test [6].

Take `CC(=O)C(=Cc1c[nH]c2ccccc12)C(C)=O`: the growth inhibition in test [1] was 31.7%; in test [2], 13.7%; in test [3], 38.4%; in test [4], 9.65%; in test [5] it was 35.4%; in test [6] it was 31.6%.
